Results: article PMC4336329 (PLoS ONE, 2015)
About 14,000 (4.5%) of roughly 310,000 compounds showed an effect of 50% or more. The effect is printed as a negative number. This is one part of a sample in which strong results are shown more often than they occur.

Each compound was assayed against human ether-à-go-go-related gene (hERG) potassium channel (human, UniProt Q12809) (assay: primary screen, population patch clamp on CHO cells stably expressing hERG; higher = less effect of the substance).
human ether-à-go-go-related gene (hERG) potassium channel, sequence (Q12809 whole entry, looked up): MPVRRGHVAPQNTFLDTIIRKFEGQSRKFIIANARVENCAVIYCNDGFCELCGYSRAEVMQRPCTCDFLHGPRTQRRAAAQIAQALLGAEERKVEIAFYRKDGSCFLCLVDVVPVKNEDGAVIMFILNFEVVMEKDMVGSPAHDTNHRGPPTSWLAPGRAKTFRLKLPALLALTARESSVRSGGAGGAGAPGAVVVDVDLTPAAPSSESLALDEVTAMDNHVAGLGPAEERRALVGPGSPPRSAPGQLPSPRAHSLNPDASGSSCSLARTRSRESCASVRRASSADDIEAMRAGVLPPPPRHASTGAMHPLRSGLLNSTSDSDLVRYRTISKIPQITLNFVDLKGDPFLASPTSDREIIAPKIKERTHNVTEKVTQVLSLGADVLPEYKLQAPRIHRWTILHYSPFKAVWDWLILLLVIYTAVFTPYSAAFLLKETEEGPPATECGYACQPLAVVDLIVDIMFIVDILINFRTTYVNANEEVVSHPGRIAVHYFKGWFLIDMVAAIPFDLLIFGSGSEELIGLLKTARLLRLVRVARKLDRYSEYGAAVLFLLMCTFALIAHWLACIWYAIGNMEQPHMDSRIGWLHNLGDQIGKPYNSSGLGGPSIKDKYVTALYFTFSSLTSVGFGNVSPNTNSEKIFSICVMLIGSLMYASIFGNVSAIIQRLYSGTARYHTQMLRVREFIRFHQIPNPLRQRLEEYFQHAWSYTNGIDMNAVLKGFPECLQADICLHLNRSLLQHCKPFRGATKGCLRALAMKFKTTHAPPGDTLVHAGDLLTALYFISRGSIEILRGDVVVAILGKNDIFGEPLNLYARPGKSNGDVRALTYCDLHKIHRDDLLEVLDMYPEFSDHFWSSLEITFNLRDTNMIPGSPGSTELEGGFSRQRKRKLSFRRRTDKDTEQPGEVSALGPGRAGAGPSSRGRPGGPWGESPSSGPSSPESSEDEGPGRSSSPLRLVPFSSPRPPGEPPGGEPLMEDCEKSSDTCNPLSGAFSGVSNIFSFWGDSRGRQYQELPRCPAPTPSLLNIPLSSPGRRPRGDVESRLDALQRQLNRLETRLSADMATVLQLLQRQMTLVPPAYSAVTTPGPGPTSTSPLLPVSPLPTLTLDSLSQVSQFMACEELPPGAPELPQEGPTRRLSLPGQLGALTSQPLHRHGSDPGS
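Note: peak tail current of the secondary pulse compared with the same well before compound.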

SMILES | hERG current change (%, negative = inhibition) at 10uM [%]
COc1ccc(C(=O)N2CCN(CCc3ccccc3)CC2)cc1[N+](=O)[O-] | -75.6
O=C(CCNS(=O)(=O)c1cccs1)N1CCN(c2cccc(Cl)c2)CC1 | -10.3
Cl.O=C(CN1CCOCC1)NCc1ccc(F)cc1 | 21.6
O=C(c1ccc2ncsc2c1)N1CCCCC1 | 17.9
COc1ccc(NC(=O)NNC(=O)c2ccc(Cl)cc2Cl)cc1OC | 13
Cc1ccccc1CSCC(=O)NCCSc1ccccn1 | -3.24
Cn1c2ccccc2c2nnc(SCC(=O)Nc3cccc(O)c3)nc21 | -45.6
COc1cc(CN2CCN(Cc3c[nH]c4ccccc34)CC2CCO)cc(OC)c1 (stereo not shown) | -32.3
O=C(CC1Oc2ccccc2NC1=O)NCCc1ccccc1 (stereo not shown) | -4.18
CC1(C)CC(=O)C=C(N2CCOCC2)C1 | 15.6
O=C(C[n+]1ccc(/C=C/c2ccccc2)cc1)c1ccc2c(c1)OCCO2.[Br-] | -50.2
O=C(O)CCCCCN1C(=O)/C(=C\c2ccc(-c3ccc(Cl)cc3)o2)SC1=S | 18
N#C/C(=C\c1ccc(F)c(Cl)c1)S(=O)(=O)c1ccccn1 | -6.64
CN(C)c1ccc(C(=S)N2CCCCCC2)cc1 | -5.79
CCOC(=O)NCN1C(=O)C2C3C=CC(C3)C2C1=O (stereo not shown) | -11.9
CN(C)CCNC(=O)c1cc(Br)ccc1Cl | 3.14
CCOc1c2ccc(C(=O)NCCCCc3ccccc3)cc2nn1CC | -14.1
Cc1cc(C)n(C(=O)c2cc(F)c(F)cc2C)n1 | 4.1
Cc1ccc(CC(=O)N2CCN(c3ccc([N+](=O)[O-])cc3)CC2)cc1 | -62.1
CCOc1ccc(S(=O)(=O)N2CCOCC2)cc1NC(=O)CSCc1ccc(C)cc1 | -53.2

SMILES | hERG current change (%, negative = inhibition) at 10uM [%]
COc1ccc(CN(CCCN2CCOCC2)C(=O)Nc2ccccc2)cc1OC | -10.9
Cc1cc(C)c(NC(=O)CSc2nnc(CNC(=O)c3ccccc3F)o2)c(C)c1 | -6.38
O=C(CN(C(=O)Cn1nnc(-c2cccs2)n1)c1ccc2c(c1)OCCO2)NC1CCCCC1 | -13.2
O=C(CCC(=O)N1CCCc2ccccc21)N1CCN(S(=O)(=O)c2ccccc2)CC1 | -9.26
CCN(CC(=O)NCC(=O)Nc1cccc(C)c1C)Cc1ccccc1 | 5.6
COc1cccc(C2CC(c3ccccc3Cl)n3nnnc3N2)c1 (stereo not shown) | -12.1
C=CCN1CC[C@]23c4c5ccc(O)c4O[C@H]2/C(=N/NC(=O)c2ccccc2)CC[C@@]3(O)[C@H]1C5 | -69.1
O=C(Nc1cccnc1)c1ccc(Cl)c(S(=O)(=O)N2CCCCC2)c1 | -15.6
Cc1ccccc1Nc1nc(N)nc(COC(=O)C2CCCCC2)n1 | 8.35
CCOc1ccc(S(=O)(=O)N(CC(=O)Nc2cccnc2)c2ccc(F)cc2)cc1 | 2.96
Cc1ccnc(NCc2ccccc2O)c1 | 14.6
CCOC(=O)Cc1[nH]nc2c1C(c1cccc(OC)c1OC)C(C#N)=C(N)O2 (stereo not shown) | -0.21
CCOC(=O)C(C(=O)Nc1cccc(C)c1)C1CCCCC1 (stereo not shown) | -6.99
COc1cccc(S(=O)(=O)Nc2ccc(C(=O)Nc3ccncc3)cc2)c1 | 2.7
COCC(C)NCc1ccc(C)cc1C (stereo not shown) | -14.3
Cc1ccc(S(=O)(=O)c2nc(NN(C)C)sc2Cl)cc1 | -5.48
NNc1nnnc2c1sc1nc(N3CCOCC3)c3c(c12)CCCC3 | 5.3
O=C(NCCc1ccccc1Cl)c1cc(COc2ccc(F)cc2F)on1 | 7.59
N=c1c(C(=O)NCc2ccco2)cc2c(=O)n3ccccc3nc2n1CC1CCCO1 (stereo not shown) | -76
CCn1c(Sc2ccc([N+](=O)[O-])cn2)nnc1-c1ccco1 | -66.5

SMILES | hERG current change (%, negative = inhibition) at 10uM [%]
COc1nnc(-c2ccc(N3CCOCC3)c(NC(=O)c3ccc(C)cc3)c2)c2ccccc12 | -68.9
COc1cccc(N2C(=O)CC(N3CCc4ccccc4C3)C2=O)c1 (stereo not shown) | 13.1
CCN(C(=O)c1cccs1)c1nc(-c2ccc(OC)cc2)cs1 | 23.1
Cc1ccc(CN2CCN(C(=O)c3ccco3)CC2)cc1 | -13.5
CCCCOC(=O)Cn1c(=N)n(CCC)c2ccccc21.Cl | -31.5
O=c1cc(N2CCOCC2)c2ccccc2o1 | -13.9
Nc1cccc2c1C(=O)N(CCOc1ccccc1F)C2=O | 20.2
Cc1ccc(NC(=O)Nc2ccc([N+](=O)[O-])cc2)nc1 | 9.85
CCOCc1c(C(=O)NC2CCCCCC2)oc2ccccc12 | 8.56
FC(F)(F)c1cccc(-c2nnc3ccc(C(F)(F)F)cn23)c1 | -65.2
CN1CCN(c2nc3c(c(=O)[nH]c(=O)n3C)n2Cc2ccc([N+](=O)[O-])cc2)CC1 | -59
CC(=O)Nc1cccc(NC(=O)CSc2nnc(Cc3cccn3C)n2-c2ccc(C)cc2)c1 | -11.9
Cc1ccccc1C(=O)N=c1sccn1C | 24.7
COc1ccc(-c2nnc(SCC(=O)NCc3cccs3)n2C(C)C)cc1 | -35.8
OC(C#CCN1CCCC1)(c1ccccc1)c1ccccc1 | -28.8
O=C(Nc1ccccc1)OC(CN1CCCCC1)C(F)(F)F (stereo not shown) | 6.17
CCOc1cccc2sc(N(CCN(C)C)C(=O)c3ccc4ccccc4c3)nc12.Cl | -51.5
O=C(COC(=O)c1cnccn1)Nc1ccc2c(c1)OCO2 | 7.23
